# Screening results: PubChem BioAssay, National Center for Advancing Translational Sciences (NCATS)
# Pf growth 48h: P. falciparum growth inhibition at 48 hours (one generation); P. falciparum luciferase growth in erythrocytes, 48 h; Potency, µM (titrated, usually from 28.7 µM), for inactives: at the top dose activity change, negative = inhibition, actives largely listed as inhibitors; 5.9% of 310,000 active; also: potency is read from the fitted curve at half-maximal effect; % is scaled to controls: 0 for no effect and ±100 for the full control effect
#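 In quantitative HTS format, infected erythrocytes bearing luciferase-reporter parasites were treated for a single generation at 37 C. Luminescence after adding detection reagent served as the growth measure.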
# Shiga inhibitor: inhibitors of Shiga toxin in Vero cells | Vero cells, Shiga toxin protein synthesis inhibition reporter | inhibition, % at 38.7 µM | 9.2% of 290,000 active | AID 2315; in the data active = inhibition mostly above about 28%, no sharp cut-off; inactive = mostly below about 43%; also: 0% is about no effect
# Cycloheximide cs: affects cycloheximide protein synthesis inhibition readout, counter-screen. cell reporter, cycloheximide protein synthesis inhibition counterscreen. max response, %. 12% of 300,000 active. AID 2314; in the data active = max response mostly above about 13%, no sharp cut-off; inactive = mostly below about 14%; also: read at 38.3 µM for the half of the compounds with a filed dose; 0% is about no effect
# Pf growth 96h: P. falciparum growth inhibition at 96 hours | P. falciparum luciferase reporter growth, 96 h | Potency, µM (titrated, usually from 28.7 µM), inactives show at the top dose activity change, negative = inhibition, usual class: inhibitors | 6.9% of 320,000 active; also: potency is read from the fitted curve at half-maximal effect; % is scaled to controls: 0 for no effect and ±100 for the full control effect
#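 96 h incubation, 37 C, 5% CO2, of luciferase-reporter P. falciparum-infected RBCs (2% hematocrit, 0.05% parasitemia final) with test compounds; endpoint luminescence.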
# Numbers without * were called inactive; ? = inconclusive; · = no result shown; [ ] = remark or other dose. Rows were chosen to be rich in hits. Some 21% of all compounds tested hit in one or more screens of this group. Unless noted, calls follow the shape of the dose curve; as a rule, active = well fitted inhibition curve with a large enough effect; inconclusive = small, poorly fitted or top-dose-only effect, or another doubt; inactive = no such curve, though single readings can be large or run the other way.
SMILES,Pf growth 48h,Shiga inhibitor,Cycloheximide cs,Pf growth 96h
Cc1cccc(NC(=O)CCNC(=O)c2ccccc2Cl)n1,18%,0,6,35%
O=C(Nc1ccccc1)Nc1ccccc1Br,161%,117*,68*,203%
Cc1ccc(C2=NN(CCC#N)C(=O)CO2)cc1,6%,-5,-6,31%
Nc1ccc(C(=O)N2CCCC2)cc1,17%,1,-1,-15%
CCOC(=O)N1CCN(CC(=O)Nc2ccc([N+](=O)[O-])cc2C(=O)Nc2ccccc2F)CC1,12µM*,-5,-1,?
CN(C(=O)CSc1nc(-c2ccccc2)cn1N)C(c1ccccc1)c1ccccc1,12µM*,13,-1,·
Oc1cccc2ccc(/C=C/c3ccccc3Cl)nc12,0%,72*,40*,-17%
O=C(/C=C/c1ccc(Cl)c(C(F)(F)F)c1)N1CCN(c2ccccn2)CC1,14%,-2,-4,8%
COCCCNC(=S)NNC(=S)Nc1ccccc1,43%,40*,27*,37%
CC(=O)N1CCOc2ccc(S(=O)(=O)N3CCC(C(=O)NCc4ccccc4)CC3)cc21,?,7,-1,?
CC(C)OC(=O)CSc1nc(Cc2ccccc2)nc2ccccc12,?,-1,-3,?
COc1ccc(CCN2CC(C(=O)N(C)CCc3cn[nH]c3)CCC2=O)cc1 (stereo not drawn),9%,-3,-4,?
CCn1c(SCC(=O)c2ccccc2)nc2sc3c(c2c1=O)CCN(C)C3,?,70*,12*,2.9µM*
CC(=O)NCC1=C(NC(C)=O)C2CC1C(C)(C)C2C (stereo not drawn),10%,5,-4,·
Cc1nc2sc(C(N)=O)c(N)c2c2c1CCCC2,14%,1,9,21%
COc1cc(OC)c2c(C)cc(=O)oc2c1C(CCN1CCOCC1)c1ccc(N(C)C)cc1 (stereo not drawn),10µM*,-14,-6,?
Nc1nc(SCC(=O)N2CCCc3ccccc32)[nH]c(=O)c1-c1ccccc1,14%,54*,34*,0%
COc1cc(NC(=O)CCc2nc(-c3cccs3)no2)cc(OC)c1OC,2%,16,-1,?
Cc1ccc(C(=O)c2ccccc2C(=O)OCC(=O)Nc2ccc(SC(F)F)cc2)cc1,12%,49,16*,5%
CCC(C)NC(=O)C1CN(S(=O)(=O)c2ccccc2)CCN1S(=O)(=O)c1ccccc1 (stereo not drawn),-19%,28,25*,·
COc1cc(NC(=O)c2cccc(C)c2)ccc1NC(=O)c1cc2ccccc2o1,75%,49,13*,44%
O=C(CCSc1ccccc1)NCCSCc1ccco1,119%,7,11*,?
CCCCC1(COC(=O)CCC(=O)O)C(=O)N(c2ccccc2)N(c2ccccc2)C1=O,?,·,·,1%
Cc1ccc(SCCC(=O)N2CCOCC2)cc1,54%,82,26*,·
COc1ccccc1N1CCN(C(=O)c2ccccc2NC(=O)C2CCCCC2C(=O)O)CC1 (stereo not drawn),15%,11,5,7.4µM*
SMILES,Pf growth 48h,Shiga inhibitor,Cycloheximide cs,Pf growth 96h
COc1ccc2c(C)cc(SCC(=O)Nc3nsc(-c4ccc(C)cc4)n3)nc2c1,41%,-16,-3,88%
N/C(=N\OC(=O)c1ccc2c(c1)OCO2)c1ccc([N+](=O)[O-])cc1,-12%,10,15,0%
COCC(=O)N(C)CC1CCCN(CCc2ccccc2OC)C1 (stereo not drawn),8%,4,-3,?
COc1ccc(C)cc1-n1[nH]nnc1=S,-1%,-19,0,18%
O=C(/C=C/c1ccc(I)cc1)c1ccc(B(O)O)cc1,·,16*,29*,·
O=C(CCNC(=O)c1ccco1)Nc1ccc(Cl)cc1,-9%,-16,9,6%
CC(=O)c1ccc(NC(=O)N2CCCC(C(=O)c3ccc4c(c3)OCO4)C2)cc1 (stereo not drawn),38%,53*,16*,?
COC(=O)c1ccc2c(c1)NC(=O)CS2,12µM*,-3,-2,-1%
CC1(c2ccccc2)CC(c2ccccc2)=Nc2ccccc2N1 (stereo not drawn),?,91*,57*,-11%
O=C(CN1C(=O)S/C(=C\c2ccc(O)cc2)C1=O)c1ccccc1,-35%,20*,36*,?
CCCCn1c(SCC(=O)Nc2cc(C(F)(F)F)ccc2Cl)nnc1C(CC)N(C)C (stereo not drawn),8.3µM*,-12,-5,?
Cc1cc(NC(=O)c2ccccc2)n(C(C)(C)C)n1,34%,-6,1,45%
CCOc1ccc(C(C)=O)cc1CN1C(=O)NC(C)(C2CC2)C1=O (stereo not drawn),?,-5,9,?
Cc1nn2cc(-c3ccccc3)nc2s1,180%,59,32*,14%[5.75 µM]
CC1=C(C(=O)N2CCOCC2)C(c2ccc(OC(F)F)cc2)NC(=S)N1c1ccccc1 (stereo not drawn),-3%,-5,1,-26%
Cc1nc2ccccc2c(=O)n1-c1ccccc1C(F)(F)F,?,-24,-5,?
C/C(=N/NC(=O)NC12CC3CC(CC(C3)C1)C2)c1ccccc1,?,29,-2,0.74µM*
CCOC(=O)/C=c1\s/c(=C\c2c(OCC)ccc3ccccc23)c(=O)n1CC(=O)NCC1CCCO1 (stereo not drawn),12µM*,19,9,·
CC1(NC(=S)N(CCO)CCO)CCS(=O)(=O)C1 (stereo not drawn),42%,-15,-3,?
O=C(COC(=O)c1ccc(Cl)cc1)NC1CCCCCC1,15%,·,·,11%
Cc1ccc(OCCn2cnc3cc([N+](=O)[O-])ccc3c2=O)cc1,?,-5,-1,-16%
O=C(NCC1CCCO1)c1ccc(Cl)c(S(=O)(=O)N2CCCCC2)c1 (stereo not drawn),?,-5,-2,2%
Cc1ccc2nc(NC(=O)C3CCN(c4ncnc5sc(C)c(C)c45)CC3)sc2c1,-5%,21,18*,?
O=C(Nc1nc2ccccc2[nH]1)c1ccccc1F,?,-23,-9,10µM*
Cc1ccc(S(=O)(=O)N(CC(=O)N2CCCC2)C2CCCCC2)cc1,?,-1,-3,12µM*
SMILES,Pf growth 48h,Shiga inhibitor,Cycloheximide cs,Pf growth 96h
O=[N+]([O-])c1ccc2c(OCc3nnc(-c4ccccc4Br)o3)ncnc2c1,?,-2,-2,9.3µM*
COc1cc(C(=O)NCC(=O)N2CCN(S(=O)(=O)c3cc(C)ccc3C)CC2)cc(OC)c1OC,?,-4,-2,?
CCOC(=O)c1c(C)n(C)c2ccc(OCC(O)Cn3c(C)nc4ccccc43)cc12 (stereo not drawn),10µM*,1,-2,·
CN(CC(=O)Nc1cccc([N+](=O)[O-])c1)S(=O)(=O)c1ccccc1,9%,5,-2,49%
CCN(CC)C(=O)C1CCN(Cc2ccc(OCc3ccccc3)c(OC)c2)CC1,?,13,15,-22%
O=C(N/N=C/C1CC=CCC1)c1ccc(Cl)cc1O (stereo not drawn),1%,51,28*,2.3µM*
O=C(Cn1nc(-c2ccc(Cl)cc2)c2ccccc2c1=O)NN1CCOCC1,18%,8,1,12%
O=C(NCCC1=CCCCC1)C1CCN(C(=O)c2ccc(Cl)cc2)CC1,-9%,67*,31*,-3%
